In the supplement of paper PMC11732987, “Enantioselective OTUD7B fragment discovery through chemoproteomics screening and high-throughput optimisation” (Communications Chemistry, 2025):

Tests used:
Assay in all cases: log2 ratio of Biotin-Ahx-Ub-VS probe labelling (fragment/DMSO); higher = less target engagement (more negative = stronger competition), active = hit call of the paper (q ≤ 0.05, log2 ratio ≤ -1)
Details in all cases: compound concentration: 200 uM; treatment time: 3 h
USP19 = target: T1, USP19 (UniProt O94966)
T1 sequence (whole entry): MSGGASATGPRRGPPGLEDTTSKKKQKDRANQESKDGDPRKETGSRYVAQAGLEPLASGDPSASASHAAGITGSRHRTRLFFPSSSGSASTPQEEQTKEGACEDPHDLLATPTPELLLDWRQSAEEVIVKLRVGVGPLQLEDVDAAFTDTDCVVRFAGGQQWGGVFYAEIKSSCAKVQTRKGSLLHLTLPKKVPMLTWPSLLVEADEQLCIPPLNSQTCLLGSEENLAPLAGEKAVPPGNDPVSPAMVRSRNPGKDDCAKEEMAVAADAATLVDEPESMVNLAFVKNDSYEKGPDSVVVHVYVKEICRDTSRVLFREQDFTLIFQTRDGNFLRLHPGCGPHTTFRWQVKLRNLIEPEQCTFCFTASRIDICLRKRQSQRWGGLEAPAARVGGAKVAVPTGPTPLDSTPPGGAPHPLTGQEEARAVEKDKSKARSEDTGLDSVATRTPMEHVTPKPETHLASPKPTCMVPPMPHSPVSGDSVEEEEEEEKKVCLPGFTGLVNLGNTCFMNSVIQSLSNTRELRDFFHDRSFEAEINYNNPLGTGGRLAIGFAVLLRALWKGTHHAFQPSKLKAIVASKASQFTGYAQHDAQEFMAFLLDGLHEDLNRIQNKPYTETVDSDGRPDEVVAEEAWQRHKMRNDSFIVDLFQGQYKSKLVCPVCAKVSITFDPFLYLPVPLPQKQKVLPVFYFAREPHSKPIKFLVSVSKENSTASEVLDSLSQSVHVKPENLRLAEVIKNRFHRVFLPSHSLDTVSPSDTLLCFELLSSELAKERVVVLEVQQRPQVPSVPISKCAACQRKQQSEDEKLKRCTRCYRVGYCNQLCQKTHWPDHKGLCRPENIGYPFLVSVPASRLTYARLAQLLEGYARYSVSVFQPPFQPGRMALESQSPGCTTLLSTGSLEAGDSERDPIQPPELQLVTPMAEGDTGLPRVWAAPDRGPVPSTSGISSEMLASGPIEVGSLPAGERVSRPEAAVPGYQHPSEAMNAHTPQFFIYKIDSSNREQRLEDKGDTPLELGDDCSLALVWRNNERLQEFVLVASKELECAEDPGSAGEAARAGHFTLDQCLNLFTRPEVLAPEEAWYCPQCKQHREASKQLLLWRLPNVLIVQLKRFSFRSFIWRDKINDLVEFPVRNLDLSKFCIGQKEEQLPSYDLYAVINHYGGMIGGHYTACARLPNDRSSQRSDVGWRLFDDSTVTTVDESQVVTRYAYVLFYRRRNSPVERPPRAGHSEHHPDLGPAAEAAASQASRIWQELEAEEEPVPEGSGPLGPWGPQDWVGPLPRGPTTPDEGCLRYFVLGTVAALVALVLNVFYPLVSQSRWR
Method in brief: (§1)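 HEK293T lysate, 495 µg per sample in Tris/CHAPS/IGEPAL buffer with protease inhibitors, was treated in triplicate with fragment at 200 µM or vehicle for 3 h and then with Biotin-Ahx-Ub-VS at 0.5 µM final for 1 h. Labelled DUBs were NeutrAvidin-enriched, digested with LysC and trypsin, and run by diaPASEF LC-MS/MS. Spectronaut label-free quantities were global-median-normalised, and values are average log2 fragment/vehicle ratios by unpaired t-test on proteins with ≥2 unique peptides.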

USP24 = USP24 (UniProt Q9UPU5)
Method in brief: as §1

USP25 = target: T2, USP25 (UniProt Q9UHP3)
T2 sequence (whole entry): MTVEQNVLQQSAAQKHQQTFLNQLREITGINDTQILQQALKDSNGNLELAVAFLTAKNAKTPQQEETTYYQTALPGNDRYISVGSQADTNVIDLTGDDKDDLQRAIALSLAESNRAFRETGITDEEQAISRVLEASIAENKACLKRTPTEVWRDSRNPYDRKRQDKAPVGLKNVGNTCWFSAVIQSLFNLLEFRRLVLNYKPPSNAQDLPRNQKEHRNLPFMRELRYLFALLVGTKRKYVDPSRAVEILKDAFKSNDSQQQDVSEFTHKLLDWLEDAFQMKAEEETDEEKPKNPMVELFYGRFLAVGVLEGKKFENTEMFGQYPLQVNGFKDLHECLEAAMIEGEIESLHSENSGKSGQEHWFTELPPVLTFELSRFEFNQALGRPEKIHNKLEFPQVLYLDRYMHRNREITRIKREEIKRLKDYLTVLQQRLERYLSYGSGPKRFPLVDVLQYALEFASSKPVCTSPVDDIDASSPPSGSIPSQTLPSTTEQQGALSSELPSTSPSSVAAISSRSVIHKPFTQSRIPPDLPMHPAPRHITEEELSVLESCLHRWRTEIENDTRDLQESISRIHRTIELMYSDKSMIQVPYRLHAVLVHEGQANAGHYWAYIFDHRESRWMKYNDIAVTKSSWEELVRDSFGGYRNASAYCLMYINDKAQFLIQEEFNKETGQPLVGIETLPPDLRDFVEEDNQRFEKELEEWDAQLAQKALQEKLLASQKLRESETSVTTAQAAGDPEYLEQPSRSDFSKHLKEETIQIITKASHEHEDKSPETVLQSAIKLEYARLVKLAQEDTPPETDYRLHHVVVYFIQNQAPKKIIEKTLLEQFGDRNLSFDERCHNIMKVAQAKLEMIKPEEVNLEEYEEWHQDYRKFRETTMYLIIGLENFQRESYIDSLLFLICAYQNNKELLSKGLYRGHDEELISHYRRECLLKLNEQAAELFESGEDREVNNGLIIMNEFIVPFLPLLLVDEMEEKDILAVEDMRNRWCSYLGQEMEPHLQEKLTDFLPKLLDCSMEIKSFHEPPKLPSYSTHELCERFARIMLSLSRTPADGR
Method in brief: as §1

USP28 = target: T3, USP28 (UniProt Q96RU2)
T3 sequence (whole entry): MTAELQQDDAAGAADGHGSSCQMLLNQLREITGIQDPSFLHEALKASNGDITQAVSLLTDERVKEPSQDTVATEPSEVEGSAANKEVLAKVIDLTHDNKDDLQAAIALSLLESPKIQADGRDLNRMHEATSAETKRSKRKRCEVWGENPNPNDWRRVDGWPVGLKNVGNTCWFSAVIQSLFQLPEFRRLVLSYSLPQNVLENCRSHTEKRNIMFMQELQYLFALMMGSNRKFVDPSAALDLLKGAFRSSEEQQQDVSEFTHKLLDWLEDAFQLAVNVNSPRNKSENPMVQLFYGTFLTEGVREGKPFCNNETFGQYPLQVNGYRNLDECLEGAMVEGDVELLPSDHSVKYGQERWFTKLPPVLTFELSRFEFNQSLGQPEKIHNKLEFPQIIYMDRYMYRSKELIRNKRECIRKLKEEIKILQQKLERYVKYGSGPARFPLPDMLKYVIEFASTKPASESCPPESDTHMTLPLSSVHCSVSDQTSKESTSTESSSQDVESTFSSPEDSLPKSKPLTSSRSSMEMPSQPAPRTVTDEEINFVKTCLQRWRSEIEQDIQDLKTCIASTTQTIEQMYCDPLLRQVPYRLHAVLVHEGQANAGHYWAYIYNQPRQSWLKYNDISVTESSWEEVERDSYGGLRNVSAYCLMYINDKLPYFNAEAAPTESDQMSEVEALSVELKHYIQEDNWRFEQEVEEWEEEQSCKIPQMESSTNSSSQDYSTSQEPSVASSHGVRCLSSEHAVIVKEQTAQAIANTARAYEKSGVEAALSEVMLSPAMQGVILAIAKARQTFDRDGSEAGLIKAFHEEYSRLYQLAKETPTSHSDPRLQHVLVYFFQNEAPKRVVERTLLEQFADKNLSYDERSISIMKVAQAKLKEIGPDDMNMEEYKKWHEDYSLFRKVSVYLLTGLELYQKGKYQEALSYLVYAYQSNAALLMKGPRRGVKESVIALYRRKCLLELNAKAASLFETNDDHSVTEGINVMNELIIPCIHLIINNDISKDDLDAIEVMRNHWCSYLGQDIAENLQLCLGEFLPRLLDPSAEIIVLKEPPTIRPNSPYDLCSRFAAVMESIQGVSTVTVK
Method in brief: as §1

Measured: log2 ratio of Biotin-Ahx-Ub-VS probe labelling

Chain of USP24 (Q9UPU5 whole entry): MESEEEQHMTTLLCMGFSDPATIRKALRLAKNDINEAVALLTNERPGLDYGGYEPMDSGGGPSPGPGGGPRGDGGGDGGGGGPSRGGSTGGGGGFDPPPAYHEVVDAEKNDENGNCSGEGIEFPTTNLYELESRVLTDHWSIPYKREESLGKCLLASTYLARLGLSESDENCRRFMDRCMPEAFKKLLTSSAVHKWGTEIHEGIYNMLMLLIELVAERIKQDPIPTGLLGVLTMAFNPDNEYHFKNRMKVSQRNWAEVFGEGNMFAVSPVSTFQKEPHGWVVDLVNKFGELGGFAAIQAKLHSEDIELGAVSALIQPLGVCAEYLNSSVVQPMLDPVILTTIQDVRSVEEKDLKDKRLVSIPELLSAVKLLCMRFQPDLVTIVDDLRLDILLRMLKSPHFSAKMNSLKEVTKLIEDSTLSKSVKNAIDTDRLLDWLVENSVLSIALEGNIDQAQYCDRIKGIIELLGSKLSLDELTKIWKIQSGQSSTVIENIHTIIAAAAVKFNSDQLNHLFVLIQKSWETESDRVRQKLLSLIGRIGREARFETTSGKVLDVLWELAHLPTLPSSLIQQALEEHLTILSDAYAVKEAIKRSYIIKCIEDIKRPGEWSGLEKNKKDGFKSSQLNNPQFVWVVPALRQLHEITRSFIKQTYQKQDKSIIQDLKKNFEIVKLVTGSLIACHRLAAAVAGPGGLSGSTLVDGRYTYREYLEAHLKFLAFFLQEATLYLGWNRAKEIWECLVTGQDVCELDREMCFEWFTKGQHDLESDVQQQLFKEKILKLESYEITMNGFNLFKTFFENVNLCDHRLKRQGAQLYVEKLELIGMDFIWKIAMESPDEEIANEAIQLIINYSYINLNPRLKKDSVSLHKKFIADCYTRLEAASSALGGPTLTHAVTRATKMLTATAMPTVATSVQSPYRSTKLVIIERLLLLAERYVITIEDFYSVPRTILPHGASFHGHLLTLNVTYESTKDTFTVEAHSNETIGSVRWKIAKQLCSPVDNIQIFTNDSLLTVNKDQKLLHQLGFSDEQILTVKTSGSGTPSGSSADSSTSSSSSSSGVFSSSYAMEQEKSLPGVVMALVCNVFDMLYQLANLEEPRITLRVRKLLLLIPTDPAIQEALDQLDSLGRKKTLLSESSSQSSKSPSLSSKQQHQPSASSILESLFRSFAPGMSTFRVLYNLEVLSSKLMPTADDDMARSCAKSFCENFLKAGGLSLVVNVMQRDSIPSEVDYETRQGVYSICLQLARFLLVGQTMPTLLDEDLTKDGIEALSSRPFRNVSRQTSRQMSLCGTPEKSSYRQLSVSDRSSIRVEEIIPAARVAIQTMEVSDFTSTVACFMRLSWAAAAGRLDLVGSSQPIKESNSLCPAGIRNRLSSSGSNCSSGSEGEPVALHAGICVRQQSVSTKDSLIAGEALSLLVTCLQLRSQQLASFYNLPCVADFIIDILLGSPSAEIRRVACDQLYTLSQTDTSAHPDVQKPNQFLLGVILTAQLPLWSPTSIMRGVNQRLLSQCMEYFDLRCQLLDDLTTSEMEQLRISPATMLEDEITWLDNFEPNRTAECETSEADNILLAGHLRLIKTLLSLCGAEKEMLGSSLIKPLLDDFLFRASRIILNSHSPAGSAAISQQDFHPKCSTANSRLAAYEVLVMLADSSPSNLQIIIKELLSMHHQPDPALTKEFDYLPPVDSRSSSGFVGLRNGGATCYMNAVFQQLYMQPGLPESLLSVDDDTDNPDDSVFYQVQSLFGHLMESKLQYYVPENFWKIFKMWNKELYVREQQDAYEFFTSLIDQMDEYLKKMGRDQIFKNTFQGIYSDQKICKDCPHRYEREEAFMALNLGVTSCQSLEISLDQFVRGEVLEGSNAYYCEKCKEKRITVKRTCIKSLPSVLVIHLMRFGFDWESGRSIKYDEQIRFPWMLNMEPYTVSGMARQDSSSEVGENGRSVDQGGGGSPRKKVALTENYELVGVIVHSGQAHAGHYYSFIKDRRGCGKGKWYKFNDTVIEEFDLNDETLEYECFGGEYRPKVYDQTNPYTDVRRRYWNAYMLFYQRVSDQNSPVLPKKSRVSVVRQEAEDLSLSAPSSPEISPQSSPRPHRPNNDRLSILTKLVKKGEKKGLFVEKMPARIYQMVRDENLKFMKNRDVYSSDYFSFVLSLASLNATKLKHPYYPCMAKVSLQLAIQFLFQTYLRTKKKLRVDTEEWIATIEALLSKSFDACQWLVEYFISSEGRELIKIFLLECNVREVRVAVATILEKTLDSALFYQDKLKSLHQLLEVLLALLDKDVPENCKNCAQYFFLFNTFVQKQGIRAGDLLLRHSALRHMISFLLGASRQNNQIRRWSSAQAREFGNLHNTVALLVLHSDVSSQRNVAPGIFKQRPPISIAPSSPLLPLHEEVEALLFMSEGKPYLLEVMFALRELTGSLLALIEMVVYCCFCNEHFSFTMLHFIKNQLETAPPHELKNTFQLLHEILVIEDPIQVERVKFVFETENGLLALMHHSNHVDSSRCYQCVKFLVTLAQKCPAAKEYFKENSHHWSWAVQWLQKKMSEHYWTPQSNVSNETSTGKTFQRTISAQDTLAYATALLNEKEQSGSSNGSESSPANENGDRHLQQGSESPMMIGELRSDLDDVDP

Cc1noc(N2CCN(C(=O)CCl)CC2)n1.Cl
inactive: USP19 -0.238 | USP24 -0.00876 | USP25 -0.13 | USP28 -0.444
